From PubChem BioAssay AID651607 (The Scripps Research Institute Molecular Screening Center, 2012) come the findings set out here.

The structures appear in SMILES notation. In all, about 1,400 compounds went through this assay and about 600 (43%) were called active. The set was probably picked from earlier hits. Only a sample is shown. Unmarked numbers belong to inactive results. Rule as the data show it: active = inhibition above about 17%; inactive = the rest.

The assay concerns methionyl-tRNA synthetase (Trypanosoma brucei brucei). The experiment in a line: inhibition of trypanosome methionyl-tRNA synthetase – biochemical, fluorescence polarization, orthogonal assay for T. brucei MetRS inhibitor project (AID 651607).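 Also: 0% = vehicle wells.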 The note with it: purified T. brucei MetRS, at 11.9 µM, hits give high values.
What is called inhibition is the relative decrease from the control value, in per cent. For `OC(c1cc(Cl)cc(Cl)c1)c1ncc(-c2ccccc2C(F)(F)F)[nH]1` (stereo not drawn), the inhibition was 58.3% (active).
Take `c1ccc(CN=C2Nc3ccccc3CS2)nc1`: the inhibition is 5.74%.
As for `CN(C(=O)CSc1nnc(-c2c[nH]c3ccccc23)o1)C1CCS(=O)(=O)C1` (stereo not drawn), the inhibition was 15.7%.
The figure for `COC(=O)/C(=C\Nc1ccccc1)NC(=O)c1ccc(Cl)cc1Cl` is 59.6% (active).
The figure for `Cc1ccc(S(=O)(=O)c2c[nH]c3ccc(C)cc3c2=O)cc1` is 20.1% (active).
The value for `OCCNc1nc2ccccc2n1-c1ncnc2sc3c(c12)CCC3` was 12.1%; that for `Oc1[nH]c2ccc(Br)cc2c1N=Nc1nn[nH]n1` was 13.7%.
As to `CC(C)OCCCNc1ncnc2c1[nH]c1ccc(F)cc12`, the inhibition was 80.6% (active).
The figure for `O=S(=O)(c1ccc(Br)cc1)N1CCC(c2nc3ccccc3[nH]2)CC1` is 4.17%.
The value for `CCCCCn1nnnc1-c1nc2cc3ccccc3cc2[nH]c1=O` was 24.4% (active); that for `COc1ccc(-c2[nH]ncc2/C=N/NC(=O)c2cc(Br)ccc2O)c(OC)c1` was 15.2%; that for `COc1ccc(OCC(O)CNC(=O)Nc2ccc(Cl)cc2)cc1` (stereo not drawn) was 51% (active).
The figure for `O=C(OCc1nc2ccccc2[nH]1)C1CCCCC1` is 9.3%; for `O=C(Nc1ccc(S(=O)(=O)Nc2ncccn2)cc1)c1cncc(Br)c1` it is -0.88%.
For `O=C(CSc1nc2ccccc2[nH]1)N/N=C/C=C\c1ccccc1[N+](=O)[O-]`, the inhibition was 12.7%.
With `O=C(O)CCn1c(O)c(C=C2N=c3ccccc3=N2)sc1=S`, the inhibition was 17.1% (active).
Regarding `O=C(Nc1ccccc1)Nc1nnc(COc2ccccc2F)s1`, the inhibition is 23.8% (active).
The figure for `Fc1ccc(NC(=S)N2CCc3[nH]c4ccccc4c3C2)cc1` is 18.4% (active); for `O=C(Nc1cccc([N+](=O)[O-])c1)N1CCc2ccccc2C1` it is 11.1%; for `O=C(NCc1cccc(CNC(=O)Nc2cccc(O)c2)c1)Nc1cccc(O)c1` it is 8.48%.
The figure for `Cc1ccc(-c2cnc(C(O)c3cc(Cl)cc(Cl)c3)[nH]2)cc1` (stereo not drawn) is 43.7% (active); for `CCCCCCCC[n+]1cccc(C(=O)N2c3c(nc(N)[nH]c3=O)NC(C)C2C)c1` (stereo not drawn) it is 13.1%.
The value for `Cc1cc(C)cc(NC(=O)N(C)Cc2ccccc2)c1` was 4.52%.
In the case of `CN(C(=O)CSc1nnc(Nc2ccccc2)s1)C1CCS(=O)(=O)C1` (stereo not drawn), the inhibition was -4.02%.
The value for `Cn1c(CCCOc2ccc(Cl)cc2Cl)n[nH]c1=S` was 11.9%; that for `Cc1ccc(CNC(=O)CSc2nnc3c(n2)[nH]c2ccc(F)cc23)cc1` was 51.8% (active).
The figure for `CCN(CC)C(=O)C(=O)c1cn(CC(=O)NCc2ccc3c(c2)OCO3)c2ccccc12` is 50.9% (active); for `CCCCN(C)Cc1c(C)[nH]c2ccc(Cl)cc2c1=O` it is 39.9% (active).
Regarding `COC(=O)CN1C(=S)N(c2ccccc2)C(=O)C1CC(=O)Nc1ccc(Cl)cc1` (stereo not drawn), the inhibition is 15%.
In the case of `Cc1ccc(NC(=O)C(C)c2cccc(C(=O)c3ccccc3)c2)cc1` (stereo not drawn), the inhibition is 65.3% (active).
The value for `O=C(Nc1ccc(Cl)cc1)N1CCc2[nH]c3ccccc3c2C1` was 8.86%; that for `O=C1CCCN1CCCNc1ncnc2c1[nH]c1ccccc12` was 28.8% (active); that for `O=C(O)c1ccc(NS(=O)(=O)c2ccc3c(c2)C(=O)c2cc(S(=O)(=O)Nc4ccc(C(=O)O)cc4)ccc2-3)cc1` was 1%.
The value for `NS(=O)(=O)c1ccc(CCNC(=O)Nc2ccc(Cl)cc2)cc1` was 21.5% (active); that for `CC(=O)c1ccc(NC(=O)c2ccc(-n3cncn3)c([N+](=O)[O-])c2)cc1` was 50.4% (active); that for `O=C(/C(=N\O)n1cncn1)c1ccc(Br)cc1Br` was 4.41%.
For the compound `O=C(NCC(O)c1nc2ccccc2[nH]1)c1ccc(Br)cc1` (stereo not drawn), the inhibition was 17.1% (active).
The value for `c1ccc2cc3[nH]c(CN4CCCCC4)nc3cc2c1` was 3.4%; that for `Cc1ccc(O)c(CNc2nc3ccccc3[nH]2)c1` was 77.9% (active); that for `NC1=NC(=O)S/C1=C\c1ccc(O)cc1` was 16%.
The figure for `Cc1ccc(S(=O)(=O)c2c[nH]c3ccc(Cl)cc3c2=O)cc1` is 60.6% (active); for `O=C(NCCN1CCOCC1)c1ccccc1N1C(=O)[C@@H]2Cc3c([nH]c4ccccc34)C(c3cccc(Cl)c3)N2C1=O` (stereo partly drawn) it is 13.3%; for `Clc1ccc(-c2cc(C3CCNCC3)[nH]n2)c(Cl)c1` it is 21.7% (active).
The figure for `O=C(NNC(=O)c1ccc(-n2cncn2)c([N+](=O)[O-])c1)c1ccccc1` is 32% (active).
For `CC(=N\NC(=O)c1cc(Br)ccc1O)/C(=N/O)C(=O)Nc1ccccc1`, the inhibition was 4.72%.
The figure for `Cc1ccc(S(=O)(=O)N(C)C)cc1NC(=O)c1ccc(-n2cncn2)c([N+](=O)[O-])c1` is 34.4% (active); for `S=c1[nH]nc(CSCc2ccc(Cl)cc2Cl)n1-c1ccccc1` it is 2.4%.
Turning to `Clc1ccccc1SCc1nc2ccccc2[nH]1`, the inhibition is -1.51%.
With `CCN1CCCC1CNc1ncnc2c1[nH]c1ccc(F)cc12` (stereo not drawn), the inhibition is 31.6% (active).
Turning to `O=C(Cn1c2[n+](c3ccc(C(F)(F)F)cc31)CCCCC2)Nc1c(F)cccc1F`, the inhibition is 9.23%.
The figure for `O=C(NNc1cc(Cl)cc(Cl)c1)c1c(F)cccc1Cl` is 37.3% (active); for `O=S(=O)(NCc1ccc(Cl)cc1Cl)c1cccs1` it is 13.7%; for `Cc1ccccc1OCC(=O)NNC(=O)c1ccc(-n2cncn2)c([N+](=O)[O-])c1` it is 11.1%.
The figure for `COc1ccccc1-n1c(SCC(=O)Nc2ccc(Cl)cc2)nc(O)c(Cc2ccccc2)c1=O` is 57.9% (active); for `COc1ccc(CCn2ccc(O)c(Cc3ccc(Cl)cc3Cl)c2=O)cc1OC` it is 2.44%; for `CSc1nsc(NC(=O)Nc2ccccc2)n1` it is 18.2% (active).
`c1ccc2cc3c(NCCN4CCOCC4)ccnc3cc2c1`: the inhibition is 25.4% (active).
The value for `O=[N+]([O-])c1ccc(N2CCN(c3ccc(O)cc3)CC2)c(Cl)c1` was 8.79%.
Take `Cc1ccc(N2C(=O)CC(NCc3ccc4c(c3)OCO4)C2=O)cc1Cl` (stereo not drawn): the inhibition is 55.8% (active).
With `O=C(CC(=O)Nc1ccc(Cl)c(Cl)c1)N/N=C/c1ccc(O)cc1`, the inhibition is 30.8% (active).
The value for `O=C(CSCC(=O)Nc1cccc([N+](=O)[O-])c1)Nc1ccccc1` was 8.38%; that for `CCCCN1C[C@H](c2ccc(Br)cc2)[C@@H](CC(=O)Nc2ccc(Br)cc2)C1=O` was 33.1% (active); that for `CC(C)(C)c1ccc(/C=C2\SC(=O)N=C2N)cc1` was 22.6% (active).
The figure for `CCO[C@@H]1OC(C(=O)NCc2nc3ccccc3[nH]2)=C[C@H](C2CCCCC2)[C@H]1CCCO` is 17.2% (active).
The value for `O=C(Cn1c(NCCO)nc2ccccc21)c1ccc(Cl)cc1Cl` was -2.79%.
As to `O=C(Cc1ccc(S(=O)(=O)N2CCOCC2)s1)Nc1ccc(Br)c(C(F)(F)F)c1`, the inhibition was 27.2% (active).
Turning to `Cc1c(CN2CCC(CO)(CCOc3ccccc3)CC2)[nH]c2ccc(Cl)cc12`, the inhibition was 20.1% (active).
The value for `COc1ccc(NC(=O)C(NC(C)=O)C(=O)NCc2ccccc2Cl)cc1` (stereo not drawn) was 1.33%.
